Source: ChEMBL document CHEMBL4513146, “CO-ADD screening of Karazin Kharkiv National University (Ukraine) compounds”
Results with a measured potency or affinity are listed apart.

Legend:
Klebsiella pneumoniae = conditions: Concentration 32 ug.mL-1;; ASSAY_TEST Inhibition of Bacterial Growth; detection method Absorption (OD600); MEDIA CAMHB; plate type 384well; NBS; CORNING #3640; time 18 hr
Candida albicans = conditions: Concentration 32 ug.mL-1; ASSAY_TEST Inhibition of Fungal Growth; detection method Absorption (OD530)
Cryptococcus neoformans = conditions: Concentration 32 ug.mL-1; ASSAY_TEST Inhibition of Fungal Growth; detection method Resazurin; Absorption (OD600-OD570); plate type 384well; NBS; CORNING #3640

SMILES	Inhibition (Klebsiella pneumoniae)	Inhibition (Candida albicans)	Inhibition (Cryptococcus neoformans)
COc1ccc(C)cc1NC(=O)Cn1nc2ccc(SC(C)(C)C)nn2c1=O	5.72%	3.1%	-12.69%
Cn1c(=O)c2sccc2n2c(=O)n(CCOc3ccccc3)nc12	1.76%	-1.1%	-29.95%
Cc1ccc(Cl)cc1NC(=O)CSc1nnc2ccc(C(=O)Nc3cccc(F)c3)cn12	3.53%	4.15%	-1.38%
COc1ccc(Cn2nc3ccc(-c4ccccc4)nn3c2=O)cc1F	8.32%	1.33%	-0.36%
Cc1ccc(N(CC(=O)OC(C)(C)C)S(=O)(=O)c2ccc3nnc(C)n3c2)cc1	4.9%	1.78%	-16.68%
COc1cccc(C(=O)Cn2nc3n(CCC(C)C)c(=O)c4sccc4n3c2=O)c1	-2.35%	8.83%	-5.93%
O=C(CSc1nc2ccccc2n2cnnc12)Nc1cccc(Br)c1	2.26%	-0.56%	-6.2%
COc1cc(NC(=O)CSc2nnc3c(=O)n(-c4cccc(OC)c4)ccn23)cc(OC)c1	6.06%	3.75%	-8.68%
COc1cc(NC(=O)C(C)Sc2nnc3c(=O)n(-c4ccccc4OC)ccn23)cc(OC)c1 (centres undefined)	11.13%	1.4%	-7.6%
Cc1cccc(N(Cc2cccc(Cl)c2)S(=O)(=O)c2cccn3c(C)nnc23)c1	4.74%	3%	-4.93%
Cc1ccc(Sc2nccn3c(=O)n(CC(=O)Nc4ccccc4C)nc23)c(C)c1	6.75%	4.26%	-25.74%
Cc1ccc(CNC(=O)Cn2nc3ccc(SCc4ccc(Cl)cc4)nn3c2=O)cc1	9.12%	20.24%	-27.26%
CCN(C(=O)Cn1nc2cc(C)nc(Nc3ccc(C)c(F)c3)n2c1=O)c1ccccc1	13.32%	0.56%	-6.91%
Cc1ccc(-n2ccn3c(=O)n(Cc4cccc(F)c4)nc3c2=O)cc1C	5.72%	0.74%	-14.54%
CC(C)CCn1c(=O)c2sccc2n2c(=O)n(CC(N)=O)nc12	10.09%	-1.13%	-22.72%
Cc1ccc(-c2ccc3nn(CC(=O)NCc4ccc(Cl)cc4)c(=O)n3n2)cc1C	6.14%	6.17%	-11%
O=C(Cn1nc2c(SC3CCCCC3)nccn2c1=O)Nc1ccccc1F	4.58%	0.33%	-26.33%
Cc1ccccc1Cn1nc2ccc(-c3ccccc3)nn2c1=O	7.15%	0.4%	-8.99%
O=C(Cn1nc2c3c4c(sc3ncn2c1=O)CCCC4)N1CCc2ccccc2C1	9.79%	4.18%	-11.61%
Cc1ccc(C)c(NC(=O)Cn2nc3cc(C)nc(Nc4ccc(F)cc4)n3c2=O)c1	5.73%	2.17%	-16.31%
Cc1ccc(NC(=O)Cn2nc3c(N4CCOCC4)nccn3c2=O)cc1F	7.04%	3.27%	-4.33%
CCCN(C)c1nccn2c(=O)n(CC(=O)Nc3ccc(Br)cc3)nc12	7.69%	3.8%	-7.69%
COc1ccc(-c2cc3c4nn(CC(=O)Nc5cc(OC)cc(OC)c5)c(=O)n4ccn3n2)cc1	0.53%	33.73%	-18.18%
CC(C)Cn1c(=O)c2ccc(C(=O)NC3CCCC3)cc2n2c(=O)n(CC(=O)NC3CCCCC3)nc12	4.14%	-1.41%	-14.36%
COc1ccc(NC(=O)Cn2nc3ccc(-c4ccccc4)nn3c2=O)cc1OC	-3.16%	3.57%	0.88%
Cc1nnc2ccc(S(=O)(=O)N(Cc3ccc(F)cc3)c3cc(F)cc(F)c3)cn12	9.19%	0.51%	-14.68%
O=C(Cn1nc2c3sc(N4CCCC4)nc3ncn2c1=O)Nc1ccccc1Br	2.42%	1.39%	-9.14%
COc1cccc(Oc2nccn3c(=O)n(CC(=O)Nc4ccc5c(c4)OCO5)nc23)c1	7.21%	1.19%	-8.5%
